# Screens: PubChem BioAssay, National Center for Advancing Translational Sciences (NCATS)
# HTT aggregate = qHTS Multiplex Assay to Identify Dual Action Probes in a Cell Model of Huntington: Aggregate Formation (GFP). Potency, µM (highest dose often 46.1 µM), without a hit: at the highest dose activity change, negative = inhibition, actives largely listed as inhibitors. PC12 HttQ103-GFP aggregates, Acumen cytometry, 40 h. 220,000 compounds, 1.1% hits; active means well fitted curve in the direction sought with a large enough effect; inconclusive means small, poorly fitted or top-dose-only effect, or another doubt; inactive means no such curve, though single readings can be large; an effect the other way counts as inactive or inconclusive; further: potency means the concentration at half of the fitted maximal effect; on the % scale 0 is the no-effect control and ±100 the full control effect; nearly all actives have a fitted effect of over 60% in size
#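 Steps: seed 1500 PC12 HTTQ103-GFP cells/well; add tebufenozide, 100 nM final; add compound titration; add ATPLite reagent; quantify GFP aggregates by laser scanning cytometry.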
# CBFb RUNX1 block = qHTS Assay for Compounds Blocking the Interaction Between CBF-beta and RUNX1 for the Treatment of Acute Myeloid Leukemia; 230,000 tested, under 10 active; Potency, µM (titrated, usually from 59.8 µM), without a hit: at the highest dose activity, negative = inhibition, most hits filed as inhibitors; AlphaScreen CBFb-His/RUNX1-biotin binding, biochemical; Runt-related transcription factor 1 (Homo sapiens) + Core-binding factor subunit beta …; active means well fitted curve in the direction sought with a large enough effect; inconclusive means small, poorly fitted or top-dose-only effect, or another doubt; inactive means no such curve, though single readings can be large; an effect the other way counts as inactive or inconclusive; further: % of control where 0% means no effect
#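 Bead-based AlphaScreen assay; binding partners His-tagged CBF-beta and biotinylated RUNX1 at 30 nM each. Compound exposure 15 min after a 20-min protein preincubation; bead step 90 min; all steps at room temperature.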
# JMJD2E inh = qHTS Assay for Inhibitors of Human Jumonji Domain Containing 2E (JMJD2E) | JMJD2E catalytic domain, FDH-coupled NADH fluorescence (FDH is formaldehyde dehydrogenase) | Potency, µM (top dose mostly 57.1 µM), for inactives: top-dose activity change, negative = inhibition, usual class: inhibitors | 230,000 compounds, 1.6% hits;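 further: potency means the concentration at half of the fitted maximal effect; 0% = wells with enzyme and -100% = buffer wells without enzyme; nearly all actives have a fitted effect of over 50% in size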
# HPGD block = qHTS Assay for Inhibitors of HPGD (15-Hydroxyprostaglandin Dehydrogenase) | purified HPGD, NADH fluorescence kinetic, PGE2 substrate | 150,000 compounds, 4.3% hits | Potency, µM, for inactives: top-dose activity change, negative = inhibition, hits mostly inhibitors | 15-hydroxyprostaglandin dehydrogenase [NAD(+)] (Homo sapiens), P15428; further: potency means the concentration at half of the fitted maximal effect; on the % scale 0 is the no-effect control and ±100 the full control effect
# Target sequence (P15428 whole entry, looked up): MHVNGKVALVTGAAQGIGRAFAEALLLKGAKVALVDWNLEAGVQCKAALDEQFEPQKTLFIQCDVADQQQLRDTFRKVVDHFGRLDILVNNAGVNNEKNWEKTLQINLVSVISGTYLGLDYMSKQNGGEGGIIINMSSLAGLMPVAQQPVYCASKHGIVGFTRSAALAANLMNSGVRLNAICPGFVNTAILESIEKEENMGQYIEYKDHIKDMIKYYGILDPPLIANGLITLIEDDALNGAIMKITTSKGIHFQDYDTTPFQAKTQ
#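 20 nM HPGD preincubated 15 min at room temperature with compound in 50 mM Tris-HCl pH 8, 0.01% Tween 20. Started with 1 mM NAD+ and 30 uM prostaglandin E2; NADH fluorescence (360/450 nm) read 5 times over 30-s intervals, last minus first.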
# HTT ATP protect = qHTS Multiplex Assay to Identify Dual Action Probes in a Cell Model of Huntington: Cytoprotection (ATP). PC12 HTT-Q103 induced, cytoprotection, ATP luminescence, 40 h. 230,000 compounds, 0.14% hits. Potency, µM (doses to about 56.4 µM), inactives show cytoprotection (ATP increase), most hits filed as activators; active means well fitted curve in the direction sought with a large enough effect; inconclusive means small, poorly fitted or top-dose-only effect, or another doubt; inactive means no such curve, though single readings can be large; an effect the other way counts as inactive or inconclusive; further: potency means the concentration at half of the fitted maximal effect; % of control where 0% means no effect; nearly all actives have a fitted effect of over 45% in size
#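 Rat PC12, Q103 Htt exon1-GFP fusion, ecdysone promoter; tebufenozide inducer 100 nM final; compound titration; qHTS, 1500 cells/well; ATPlite luminescent read.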
# ALDH1A1 block = qHTS Assay for Inhibitors of Aldehyde Dehydrogenase 1 (ALDH1A1); Potency, µM (titrated, usually from 75.3 µM), inactives show top-dose activity, negative = inhibition, usual class: inhibitors; Aldehyde dehydrogenase 1A1 (Homo sapiens), P00352; 220,000 compounds, 7.3% hits; Purified ALDH1A1, NADH fluorescence, propionaldehyde substrate;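 further: potency means the concentration at half of the fitted maximal effect; plate controls were no enzyme wells and a reference inhibitor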
# Target sequence (P00352 whole entry, looked up): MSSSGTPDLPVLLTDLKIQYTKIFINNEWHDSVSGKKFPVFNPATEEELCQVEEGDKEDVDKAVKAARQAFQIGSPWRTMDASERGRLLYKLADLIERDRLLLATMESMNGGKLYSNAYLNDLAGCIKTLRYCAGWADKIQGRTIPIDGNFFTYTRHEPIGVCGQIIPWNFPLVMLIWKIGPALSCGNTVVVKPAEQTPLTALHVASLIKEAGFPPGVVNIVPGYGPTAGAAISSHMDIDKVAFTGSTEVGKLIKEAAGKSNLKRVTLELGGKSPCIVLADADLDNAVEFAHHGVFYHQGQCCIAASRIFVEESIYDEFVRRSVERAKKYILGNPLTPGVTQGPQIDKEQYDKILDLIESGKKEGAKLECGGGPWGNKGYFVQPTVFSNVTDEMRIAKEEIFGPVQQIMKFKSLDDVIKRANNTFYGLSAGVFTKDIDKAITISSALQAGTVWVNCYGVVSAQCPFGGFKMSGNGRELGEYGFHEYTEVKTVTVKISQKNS
# HPGD inh cf = Confirmation qHTS Assay for Inhibitors of HPGD (15-Hydroxyprostaglandin Dehydrogenase). Potency, µM (highest dose often 57.1 µM), for the others: at the top dose activity change, negative = inhibition, most hits filed as inhibitors. 90 compounds, 90% hits. shares compounds with HPGD block. recombinant HPGD, NADH fluorescence, PGE2 substrate. AID 2429, 2010; calls by dose curve
# Numbers without * were called inactive; ? = inconclusive; · = no result given; [ ] = another dose, or the depositor's remark. This is a sample that favours compounds with a hit; in the whole collection about 9.8% have one here. Unless noted, the call rests on the fitted dose curve; in most records, active means well fitted inhibition curve with a large enough effect (not every such curve was filed as active); inconclusive means small, poorly fitted or top-dose-only effect, or another doubt; inactive means no such curve, though single readings can be large or run the other way.
SMILES,HTT aggregate,CBFb RUNX1 block,JMJD2E inh,HPGD block,HTT ATP protect,ALDH1A1 block,HPGD inh cf
COc1ccc(-n2c(-c3ccc(Br)cc3)c[n+]3c2CCc2ccccc2-3)cc1,13µM*,-15%,?,-6%,-13%[10 µM],2%,·
COc1ccc(-c2cc(C(F)(F)F)n3nc(C(=O)N4CCCCC4)cc3n2)cc1OC,-21%,10%,?,0.5µM*,-10%,-11%,0.28µM*
O=C(NCc1n[nH]c(=S)n1-c1cccc(Cl)c1)c1ccc(S(=O)(=O)N2CCCC2)cc1,17%,2%,-12%,-23%,-28%,4.5µM*,·
CC1CCN(C(=O)CCc2ccc(Oc3cc([N+](=O)[O-])cc([N+](=O)[O-])c3)cc2)CC1,5%,?,-15%,1µM*,32%[10 µM],?,0.89µM*
COc1ccccc1NC(=O)c1sc2nc(Cc3ccccc3)cc(C(F)(F)F)c2c1N,-23%,23%,11%,-7%,-9%,4%,-18%
CCCC(C1=C(O)CC(C)(C)CC1=O)C1C(=O)CC(C)(C)CC1=O (stereo not given),-20%,11%,-13%,0%,2%[1.9 µM],22µM*,·
Oc1ccc(-c2csc(Nc3ncccn3)n2)cc1O,?,-16%,28µM*,·,-57%[10 µM],?,·
COC(=O)C(C)(C(=O)OC)c1ccc(C(F)(F)F)cc1[N+](=O)[O-],10%,0%,-2%,·,4%[10 µM],13%,·
CC1CCCN(C(=O)c2sc3cc([N+](=O)[O-])ccc3c2Cl)C1 (stereo not given),-20%,-12%,3%,0.45µM*,10%,5.6µM*,0.5µM*
O=C(CSc1nc2cc(Cl)c(Cl)cc2[nH]1)c1ccc2c(c1)OCO2,15%[9.22 µM],0%,-25%,·,-5%[10 µM],·,·
CC1CCN(c2c(NCC3CCC(C(=O)NCCc4ccccc4)CC3)c(=O)c2=O)CC1 (stereo not given),14%,5%[2.36 µM],4%,6.3µM*,·,0%,6.3µM*
O=C(c1ccc(COc2ccccc2Br)cc1)N1CCCCC1,-30%,9%,3%,0.045µM*,-15%,?,0.089µM*
COc1ccc(Cl)cc1NC(=O)CN1CCCC1,-7%,1%,1%,·,0%,10µM*,·
O=C(c1sc2cc([N+](=O)[O-])ccc2c1Cl)N1CCCCC1,-26%,-11%,-4%,1.1µM*,-6%[10 µM],?,0.56µM*
O=C(NCCc1ccc(Cl)cc1)C1CCC(CNc2c(N3CCCCC3)c(=O)c2=O)CC1 (stereo not given),14%,-2%[2.36 µM],-10%,-28%,·,-2%,18µM*
CCOc1ccc(NC(=O)Nc2cccs2)cc1,-11%,-10%,-11%,-11%,-104%,-10%,·
CCCN(CCC)C(=O)CSc1nc2ccccc2c(=O)n1C1CCCC1,-9%,13%,-5%,-11%,5%[10 µM],-5%,·
CN1CCN(Cc2nc3ccccc3c(=O)n2CC#N)CC1,12%,9%,4%,·,-40%,2%,·
CSc1ccc(NC(=O)CC(C)=O)cc1,0%,0%,4%,-4%,-3%,-4%,·
Cc1ccc(S(=O)(=O)N(C)c2ccc(C(=O)N3CCC(C(N)=O)CC3)cc2)cc1,10%,2%,2%,28µM*,-7%[0.074 µM],1%,?
O=C(O)c1ccccc1C(=O)NNc1ccc(F)cc1,3%,1%,-6%,?,-9%,7.9µM*,·
CC(C)(C)OC(=O)N1CC23CC(c4ccc(F)cc4)C(CC2S1(=O)=O)O3 (stereo not given),·,8%,·,·,·,·,·
O=C1CSc2nc3ccccc3n21,3%,-3%,6%,?,-1%,?,·
COc1ccc(CNC(=O)c2sc(=S)n(-c3ccccc3)c2N)cc1,-17%[9.22 µM],-11%,?,·,-13%[10 µM],·,·
Cc1cc(C)c(C#N)c(SCC(=O)C2CC2)n1,-6%[9.22 µM],17%,27%,·,2%[10 µM],·,·
SMILES,HTT aggregate,CBFb RUNX1 block,JMJD2E inh,HPGD block,HTT ATP protect,ALDH1A1 block,HPGD inh cf
C=CCN(C(=O)CNC(=O)c1ccco1)C(C(=O)NC1CCCCC1)c1ccc(OC)cc1OC (stereo not given),7%,3%,-2%,0%,12%,1%,·
CCOC(=O)c1cc(-c2ccc(C)cc2)n(CCC(=O)NCCCOC)c1C,-1%,2%,-3%,-28%,10%,4%,·
Cc1ccccc1C(=O)N1CCc2ccccc2C1,?,8%,0%,0.63µM*,-11%,?,2.5µM*
COC(=O)N1CCN(/[N+]([O-])=N/Oc2ccc([N+](=O)[O-])cc2[N+](=O)[O-])CC1,·,16%,·,·,·,·,·
CC1=C(C(=O)N2CCOCC2)C(c2ccc(O)cc2)NC(=S)N1 (stereo not given),-3%,0%,-24%,-14%,-6%[10 µM],?,·
CN(C(=O)c1cccc(Nc2ccc(-c3ccc4c(c3)OCCO4)nn2)c1)C1CCCCC1,?,9%,-2%,?,-50%[10 µM],25µM*,·
CC(=O)Nc1ccc(S(=O)(=O)N2CCN(c3nc(NC4CCCC4)c4ccccc4n3)CC2)cc1,?,-4%,?,?,-43%[10 µM],?,·
CCc1ccc(-c2cn(C3CCCCC3)c(=S)[nH]2)cc1,-9%,?,?,·,5%,?,·
O=C(Nc1ccc(C(=O)N2CCCCC2)cc1)c1ccc(Br)cc1,?,3%,0%,0.63µM*,-12%,14µM*,0.35µM*
COc1ccc2c(c1OC)C(=O)OC2n1c(O)c(N=NC(C)=O)c2ccccc21 (stereo not given),-5%[9.22 µM],0%,9%,·,-1%[10 µM],·,·
CCc1nn2c(=O)cc(COc3ccc(/C=C4\C(=N)N5N=C(C)SC5=NC4=O)cc3)nc2s1,16%,-4%,?,·,-40%,8.9µM*,·
COc1ccc(S(=O)(=O)Nc2cc(Sc3ncn[nH]3)c(O)c3ccccc23)cc1,-25%[9.22 µM],-2%,?,1.1µM*,-119%,?,0.35µM*
O=C(CSc1nc2ccccc2c(=O)n1Cc1ccco1)NCc1ccco1,12%,-6%,?,-21%,-11%[10 µM],25µM*,·
CCCOc1ccc(NC(=O)C2CC(=O)N3CCCN=C3S2)cc1 (stereo not given),28%,-2%,-1%,-14%,-20%[0.074 µM],2.8µM*,·
